Laboratory results: PubChem BioAssay (NCATS)
Results filed as inconclusive are left out. A call without a number means that no potency is given here. Values without a mark were called inactive. Activity calls are given as the source filed them. The call rests on the fitted dose curve; in most records, active means well fitted curve in the direction sought with a large enough effect; inconclusive means small, poorly fitted or top-dose-only effect, or another doubt; inactive means no such curve, though single readings can be large; an effect the other way counts as inactive or inconclusive.

Experiments:
[1] = P-glycoprotein substrates identified in KB-8-5-11 adenocarcinoma cell line, qHTS therapeutic library screen (AID 1346987); further: nearly all actives have a fitted effect of over 65% in size; on activity change, negative = cytotoxicity: series mostly up to about 44 µM
How it was run: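 Human cervical adenocarcinoma KB-8-5-11 cells, selected in colchicine to over-express P-gp and assayed without it, were exposed for 72 h to titrated compounds. An ATP-based luminescent viability signal gave AC50.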

[2] = test system: Zika virus NS2B-NS3 protease (unlinked complex); test: Primary screen GU Rhodamine qHTS for Zika virus inhibitors: Unlinked NS2B-NS3 protease assay (AID 1347159); further: nearly all actives have a fitted effect of over 60% in size; further: potency means the concentration at half of the fitted maximal effect
How it was run: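 Unlinked NS2B/NS3, 25 nM; Rhod110 peptide, 1.5 microM; compounds, up to 114 microM. Reaction run 15 min at RT in 10 mM Tris-HCl pH 8.0, 0.01% Tween 20; kinetic fluorescence change fitted with a 4-parameter Hill model.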

[3] = test system: Zika virus NS2B-NS3 protease (linked construct); test: Primary screen NINDS Rhodamine qHTS for Zika virus inhibitors (AID 1347160); further: nearly all actives have a fitted effect of over 55% in size; further: potency means the concentration at half of the fitted maximal effect
How it was run: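 Single-chain NS2B-NS3 protease, 25 nM, pH 8.0; compounds preincubated 15 min. Activity: Rhodamine110 release from 1.5 microM substrate over 15 min, room temperature, data fitted to 4-parameter Hill.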

With CC(C)N(CCCNC(=O)Nc1ccc(C(C)(C)C)cc1)C[C@H]1O[C@@H](n2ccc3c(N)ncnc32)[C@H](O)[C@@H]1O as the compound, how does the Potency [1] read?
Its Potency is “inactive”.

And the Potency [2]?
Its Potency is “inactive”.

What about the Potency [3] of the same compound?
The Potency was “inactive”.

Which results are given for CC1(C)C(=O)CCC2(C)C1C(O)C=C1COC(=O)C12O (centres undefined)?
Potency [1]: inactive; Potency [2]: inactive; Potency [3]: inactive

With CC(C)C1C(OC(=O)/C=C/c2ccccc2)CC2(C)OC2CCC2(C)OC2C1O (centres undefined) as the compound, how does the Potency [1] read?
The Potency was “inactive”.

And the Potency [2]?
The Potency was “inactive”.

And the Potency [3]?
The Potency was “inactive”.

Which results are given for COc1c(O)cc2c(c1O)C(=O)O[C@H](C)[C@H]2O?
Potency [1]: inactive; Potency [2]: inactive; Potency [3]: inactive

Which Potency [1] does the source give for COc1ccc([C@H]2OC[C@H]3[C@@H]2CO[C@@H]3c2ccc(O[C@@H]3O[C@H](CO)C(O)[C@H](O)[C@H]3O)c(OC)c2)cc1OC (some centres undefined) here?
The Potency was “inactive”.

And the Potency [2]?
The Potency was “inactive”.

And the Potency [3]?
The Potency was “inactive”.

Which Potency [1] does the source give for C[C@@H]1C[C@@H](O)[C@@]2(CO)C(CO)=CCC[C@@H]2[C@@]12C[C@@H](c1ccoc1)OC2=O here?
The Potency was “inactive”.

What about the Potency [2] of the same compound?
Its Potency is “inactive”.

What about the Potency [3] of the same compound?
Its Potency is “inactive”.

With C/C=C/C1OC2=C(C(=O)OC2(C)O)C(O)C1O (centres undefined) as the compound, how does the Potency [1] read?
Its Potency is “inactive”.

And the Potency [2]?
Its Potency is “inactive”.

And the Potency [3]?
Its Potency is “inactive”.

Which results are given for CC(C)=CCC[C@](C)(O[C@@H]1O[C@H](CO[C@@H]2OC[C@H](O)[C@H](O)[C@H]2O)[C@@H](O)[C@H](O)[C@H]1O)[C@H]1CC[C@]2(C)[C@@H]1[C@H](O)C[C@@H]1[C@@]3(C)CC[C@H](O[C@@H]4O[C@H](CO)[C@@H](O)[C@H](O)[C@H]4O[C@@H]4O[C@H](CO)[C@@H](O)[C@H](O)[C@H]4O)C(C)(C)[C@@H]3CC[C@]12C?
Potency [1]: inactive; Potency [2]: inactive; Potency [3]: inactive

For CCC1OC(=O)C(C)CC(C)C(=O)/C(C)=C/C(C)C(=O)/C=C/C1(C)O (centres undefined), which Potency [1] is on record?
The Potency was “inactive”.

And the Potency [2]?
The Potency was “inactive”.

And the Potency [3]?
The Potency was “inactive”.

Which results are given for COC(=O)C1=COC(OC2OC(CO)C(O)C(O)C2O)C2C(C)C(OC(=O)/C=C/c3ccc(O)cc3)C(O)C12 (centres undefined)?
Potency [1]: inactive; Potency [2]: 28.2 µM (active); Potency [3]: inactive

Which Potency [1] does the source give for CC1=C2C(=O)C=C(CO[C@@H]3O[C@H](CO)[C@@H](O)[C@H](O)[C@H]3O)[C@@H]2[C@H]2OC(=O)[C@H](C)[C@@H]2CC1 here?
The Potency was “inactive”.

And the Potency [2]?
Its Potency is “inactive”.

And the Potency [3]?
Its Potency is “inactive”.

For CNC(=O)c1ccc2c(c1)CCO[C@H]2CCN1CCN(c2ccc(C(N)=O)cc2)CC1, which Potency [1] is on record?
The Potency was “inactive”.

What about the Potency [2] of the same compound?
Its Potency is “inactive”.

What about the Potency [3] of the same compound?
The Potency was “inactive”.

With C/C=C/C(=O)OC1/C=C/C(O)C(OC(C)=O)CCC(=O)OC1C (centres undefined) as the compound, how does the Potency [1] read?
Its Potency is “inactive”.

What about the Potency [2] of the same compound?
The Potency was “inactive”.

What about the Potency [3] of the same compound?
The Potency was “inactive”.

For C[C@@H]1O[C@@H](OC2C(CO)OC(OCC3OC(OC(=O)[C@]45CCC(C)(C)CC4C4=CCC6[C@@]7(C)CC[C@@H](O)[C@](C)(C(=O)O)C7CC[C@@]6(C)[C@]4(C)CC5)C(O)C(O)C3O)C(O)C2O)[C@H](O)[C@H](O)[C@H]1O (some centres undefined), which activity change, negative = cytotoxicity [1] is on record?
Its activity change, negative = cytotoxicity is 5.62% [at 9.29 µM].

What about the Potency [2] of the same compound?
Its Potency is “inactive”.

And the Potency [3]?
Its Potency is “inactive”.

Which Potency [1] does the source give for C=CC1(C)CC=C2C(CCC3C(C)(C(=O)O)CCCC23C)C1 (centres undefined) here?
Its Potency is “inactive”.

And the Potency [2]?
Its Potency is 5.62 µM (active).

What about the Potency [3] of the same compound?
Its Potency is 14.1 µM (active).

Which Potency [1] does the source give for CC1=C2C[C@@]3(C)C(CCC[C@@H]3C)C(O)C2(O)OC1=O (some centres undefined) here?
Its Potency is “inactive”.

And the Potency [2]?
The Potency was “inactive”.

And the Potency [3]?
The Potency was “inactive”.

Which results are given for CCCC(C(=O)O)c1c(C)nc2ccc(Cl)cc2c1-c1ccccc1 (centres undefined)?
Potency [1]: inactive; Potency [2]: 31.6 µM (active); Potency [3]: 14.1 µM (active)

For O=C(O)[C@H]1Cc2ccccc2CN1, which activity change, negative = cytotoxicity [1] is on record?
The activity change, negative = cytotoxicity was 6.15% [at 5.11 µM].

And the activity change, negative = inhibition [2]?
Its activity change, negative = inhibition is -0.45% [at 11.5 µM].

And the activity change, negative = inhibition [3]?
Its activity change, negative = inhibition is 20.2% [at 4.91 µM].

For COc1ccc(Oc2c(Cl)cnn(C3c4ccccc4-c4ccccc43)c2=O)cc1, which Potency [1] is on record?
The Potency was “inactive”.

And the Potency [2]?
Its Potency is “inactive”.

What about the Potency [3] of the same compound?
The Potency was “inactive”.

Which results are given for CC1CCC2(NC1)OC1C(O)C3C4CCC5CC(O[C@@H]6O[C@H](CO)[C@@H](O)[C@H](O)[C@H]6O[C@@H]6O[C@@H](C)[C@H](O)[C@@H](O)[C@H]6O)CCC5(C)C4CCC3(C)C1C2C (some centres undefined)?
Potency [1]: inactive; Potency [2]: inactive; Potency [3]: inactive

What does the source list for COC(O)(CC(C)C)C1Oc2cc(C)[nH]c(=O)c2O1 (centres undefined)?
Potency [1]: inactive; Potency [2]: inactive; Potency [3]: inactive

For CC(O)C(O)/C=C/C=C/C(=O)O[C@@H]1C=C(C(=O)O)[C@](O)(CO)[C@@]2(C)CCCC(C)(C)[C@H]12 (some centres undefined), which Potency [1] is on record?
Its Potency is “inactive”.

What about the Potency [2] of the same compound?
The Potency was “inactive”.

What about the Potency [3] of the same compound?
Its Potency is “inactive”.

For CC(=O)[C@@H]1C[C@H](C(C)(C)O[C@@H]2O[C@H](CO)[C@@H](O)[C@H](O)[C@H]2O)CC[C@@]2(CO)OC(=O)C[C@@H]12, which Potency [1] is on record?
The Potency was “inactive”.

And the Potency [2]?
The Potency was “inactive”.

And the Potency [3]?
Its Potency is “inactive”.

Which results are given for CC1(C)CC[C@]2(C(=O)O[C@@H]3O[C@H](CO)[C@@H](O)[C@H](O)[C@H]3O)CC[C@]3(C)C(=CCC4[C@@]5(C)CC[C@H](O[C@@H]6O[C@H](C(=O)O)[C@@H](O[C@@H]7O[C@H](CO)[C@@H](O)[C@H](O)[C@H]7O)[C@H](O)[C@H]6O[C@@H]6O[C@H](CO)[C@@H](O)[C@H](O)[C@H]6O)C(C)(C)C5CC[C@]43C)C2C1 (some centres undefined)?
outcome [1]: inactive [at 9.29 µM]; Potency [2]: inactive; Potency [3]: inactive

Which Potency [1] does the source give for CC1(C)CC[C@]2(C(=O)O[C@@H]3O[C@H](CO)[C@@H](O)[C@H](O)[C@H]3O)CC[C@]3(C)C(=CCC4[C@@]5(C)C[C@@H](O)[C@H](O)[C@@](C)(CO)C5[C@H](O)C[C@]43C)C2C1 (some centres undefined) here?
The Potency was “inactive”.

And the Potency [2]?
The Potency was “inactive”.

And the Potency [3]?
The Potency was “inactive”.

Which Potency [1] does the source give for C/C=C/C=C/C(O)=C1/C(=O)[C@]2(C)C3/C(=C(O)/C=C/C=C/C)C(=O)C4(C)C1[C@]1(C)O[C@@]4(O)[C@@]3(C)O[C@@]12O here?
Its Potency is “inactive”.

What about the Potency [2] of the same compound?
Its Potency is “inactive”.

And the Potency [3]?
The Potency was “inactive”.

Which Potency [1] does the source give for CC(=O)O[C@H]1[C@H](OC(=O)C(C)C)[C@]2(C)OC3(CC[C@]2(C)[C@H]2CCC[C@]4(CO4)[C@]12C)COC(=O)C3 (some centres undefined) here?
Its Potency is “inactive”.

And the Potency [2]?
Its Potency is “inactive”.

What about the Potency [3] of the same compound?
Its Potency is “inactive”.

What does the source list for CC1CC(=O)C2C(O)(C1)CC(O)C13OC1c1c(O)cccc1C(=O)C23O (centres undefined)?
Potency [1]: inactive; Potency [2]: inactive; Potency [3]: inactive
